# The supplement of paper PMC10849652
# About 7,900 targets were measured; listed, in parts, are those with a hit and a random draw of the rest. About 0.6% of all pairs of compound and target were hits. Unmarked numbers belong to inactive results.
# Compound: COc1cc(Nc2ncc3c(n2)-c2ccc(Cl)cc2C(c2c(F)cccc2OC)=NC3)ccc1C(=O)O [alisertib]
# Assay: log2 fold change, soluble protein after heating vs DMSO (PISA); higher = thermal stabilisation; K562 cells, 10 uM, 30 min; active = over 0.2 and 3.5 SD of the protein, either way, in both replicates (recomputed)
# Method in brief: (§1)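 Soluble protein was quantified by TMTpro 16plex LC-MS/MS after channel sums were equalised. It was obtained as the supernatant after 21,000xg for 90 min from pooled aliquots of K562 cells (2×10^6 cells/mL, 10 μM compound, 30 min) heated for 3 min across 48°C-58°C and extracted in PBS with 0.5% NP-40 at 4°C. Thermal stability values are relative to control samples and come from duplicates. They are given as log2 fold changes.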
# Sequence of UniProt Q9BZQ8 (Q9BZQ8 whole entry, looked up): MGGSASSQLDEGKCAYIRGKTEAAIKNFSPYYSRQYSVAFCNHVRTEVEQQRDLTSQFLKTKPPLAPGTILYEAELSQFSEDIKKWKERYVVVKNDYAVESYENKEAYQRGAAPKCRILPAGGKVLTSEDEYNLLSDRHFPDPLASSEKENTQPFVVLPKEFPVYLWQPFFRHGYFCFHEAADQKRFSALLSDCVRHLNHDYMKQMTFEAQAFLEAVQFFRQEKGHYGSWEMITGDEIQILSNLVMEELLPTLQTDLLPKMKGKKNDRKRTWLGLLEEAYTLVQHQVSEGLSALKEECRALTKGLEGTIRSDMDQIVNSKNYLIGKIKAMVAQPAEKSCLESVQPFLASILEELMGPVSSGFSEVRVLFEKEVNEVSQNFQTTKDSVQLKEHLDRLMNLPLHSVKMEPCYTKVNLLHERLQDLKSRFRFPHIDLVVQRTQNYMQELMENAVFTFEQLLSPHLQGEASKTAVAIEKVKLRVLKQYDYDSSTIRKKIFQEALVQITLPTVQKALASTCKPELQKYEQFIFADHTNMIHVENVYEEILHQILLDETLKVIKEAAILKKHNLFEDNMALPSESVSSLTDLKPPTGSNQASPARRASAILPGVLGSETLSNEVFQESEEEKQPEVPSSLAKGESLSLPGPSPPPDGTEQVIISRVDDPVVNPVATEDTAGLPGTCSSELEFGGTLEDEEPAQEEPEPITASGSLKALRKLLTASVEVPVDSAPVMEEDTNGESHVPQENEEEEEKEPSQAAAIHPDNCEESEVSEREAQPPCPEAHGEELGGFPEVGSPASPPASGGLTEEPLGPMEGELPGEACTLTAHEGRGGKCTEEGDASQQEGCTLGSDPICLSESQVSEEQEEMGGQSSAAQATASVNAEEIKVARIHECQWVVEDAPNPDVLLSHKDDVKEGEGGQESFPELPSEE
# Sequence of UniProt Q9HAN9 (Q9HAN9 whole entry, looked up): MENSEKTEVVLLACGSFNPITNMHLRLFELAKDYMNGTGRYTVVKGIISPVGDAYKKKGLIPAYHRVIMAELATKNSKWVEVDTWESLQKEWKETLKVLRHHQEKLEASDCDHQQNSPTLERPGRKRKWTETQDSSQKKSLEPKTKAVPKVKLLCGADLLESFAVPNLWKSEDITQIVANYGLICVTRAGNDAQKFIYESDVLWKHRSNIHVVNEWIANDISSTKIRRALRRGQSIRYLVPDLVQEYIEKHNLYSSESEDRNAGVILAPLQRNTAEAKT
# Sequence of UniProt P84157 (P84157 whole entry, looked up): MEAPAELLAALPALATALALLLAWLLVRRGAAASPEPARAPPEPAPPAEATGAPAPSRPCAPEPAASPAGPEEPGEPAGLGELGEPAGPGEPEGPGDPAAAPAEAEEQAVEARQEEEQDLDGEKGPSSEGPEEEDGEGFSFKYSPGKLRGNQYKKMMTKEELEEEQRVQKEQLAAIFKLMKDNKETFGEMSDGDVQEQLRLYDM
# Sequence of UniProt O43809 (O43809 whole entry, looked up): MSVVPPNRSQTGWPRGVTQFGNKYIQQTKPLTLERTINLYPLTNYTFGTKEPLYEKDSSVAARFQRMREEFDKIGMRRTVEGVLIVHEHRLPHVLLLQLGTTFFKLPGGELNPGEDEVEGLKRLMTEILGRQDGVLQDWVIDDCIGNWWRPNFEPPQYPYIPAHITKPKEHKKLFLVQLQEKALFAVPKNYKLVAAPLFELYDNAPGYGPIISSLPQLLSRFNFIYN
# Sequence of UniProt Q8NCE2 (Q8NCE2 whole entry, looked up): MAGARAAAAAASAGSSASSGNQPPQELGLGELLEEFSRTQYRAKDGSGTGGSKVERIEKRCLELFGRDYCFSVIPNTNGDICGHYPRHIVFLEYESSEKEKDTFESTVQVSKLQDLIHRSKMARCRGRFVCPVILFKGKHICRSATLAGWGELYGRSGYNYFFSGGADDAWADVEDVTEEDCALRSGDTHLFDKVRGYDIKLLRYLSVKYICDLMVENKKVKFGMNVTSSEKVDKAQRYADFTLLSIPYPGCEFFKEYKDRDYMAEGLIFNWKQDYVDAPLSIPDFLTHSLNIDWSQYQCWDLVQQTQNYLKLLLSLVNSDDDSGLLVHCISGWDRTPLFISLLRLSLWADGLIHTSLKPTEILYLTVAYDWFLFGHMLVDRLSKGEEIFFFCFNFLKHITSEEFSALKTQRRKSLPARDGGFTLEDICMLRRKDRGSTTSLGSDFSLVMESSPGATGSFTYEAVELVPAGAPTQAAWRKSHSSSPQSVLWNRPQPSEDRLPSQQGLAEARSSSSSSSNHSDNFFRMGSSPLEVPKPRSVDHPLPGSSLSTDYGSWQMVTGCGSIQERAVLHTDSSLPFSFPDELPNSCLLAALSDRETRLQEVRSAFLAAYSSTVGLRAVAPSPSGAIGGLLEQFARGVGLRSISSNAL
# Sequence of UniProt Q8TEM1 (Q8TEM1 whole entry, looked up): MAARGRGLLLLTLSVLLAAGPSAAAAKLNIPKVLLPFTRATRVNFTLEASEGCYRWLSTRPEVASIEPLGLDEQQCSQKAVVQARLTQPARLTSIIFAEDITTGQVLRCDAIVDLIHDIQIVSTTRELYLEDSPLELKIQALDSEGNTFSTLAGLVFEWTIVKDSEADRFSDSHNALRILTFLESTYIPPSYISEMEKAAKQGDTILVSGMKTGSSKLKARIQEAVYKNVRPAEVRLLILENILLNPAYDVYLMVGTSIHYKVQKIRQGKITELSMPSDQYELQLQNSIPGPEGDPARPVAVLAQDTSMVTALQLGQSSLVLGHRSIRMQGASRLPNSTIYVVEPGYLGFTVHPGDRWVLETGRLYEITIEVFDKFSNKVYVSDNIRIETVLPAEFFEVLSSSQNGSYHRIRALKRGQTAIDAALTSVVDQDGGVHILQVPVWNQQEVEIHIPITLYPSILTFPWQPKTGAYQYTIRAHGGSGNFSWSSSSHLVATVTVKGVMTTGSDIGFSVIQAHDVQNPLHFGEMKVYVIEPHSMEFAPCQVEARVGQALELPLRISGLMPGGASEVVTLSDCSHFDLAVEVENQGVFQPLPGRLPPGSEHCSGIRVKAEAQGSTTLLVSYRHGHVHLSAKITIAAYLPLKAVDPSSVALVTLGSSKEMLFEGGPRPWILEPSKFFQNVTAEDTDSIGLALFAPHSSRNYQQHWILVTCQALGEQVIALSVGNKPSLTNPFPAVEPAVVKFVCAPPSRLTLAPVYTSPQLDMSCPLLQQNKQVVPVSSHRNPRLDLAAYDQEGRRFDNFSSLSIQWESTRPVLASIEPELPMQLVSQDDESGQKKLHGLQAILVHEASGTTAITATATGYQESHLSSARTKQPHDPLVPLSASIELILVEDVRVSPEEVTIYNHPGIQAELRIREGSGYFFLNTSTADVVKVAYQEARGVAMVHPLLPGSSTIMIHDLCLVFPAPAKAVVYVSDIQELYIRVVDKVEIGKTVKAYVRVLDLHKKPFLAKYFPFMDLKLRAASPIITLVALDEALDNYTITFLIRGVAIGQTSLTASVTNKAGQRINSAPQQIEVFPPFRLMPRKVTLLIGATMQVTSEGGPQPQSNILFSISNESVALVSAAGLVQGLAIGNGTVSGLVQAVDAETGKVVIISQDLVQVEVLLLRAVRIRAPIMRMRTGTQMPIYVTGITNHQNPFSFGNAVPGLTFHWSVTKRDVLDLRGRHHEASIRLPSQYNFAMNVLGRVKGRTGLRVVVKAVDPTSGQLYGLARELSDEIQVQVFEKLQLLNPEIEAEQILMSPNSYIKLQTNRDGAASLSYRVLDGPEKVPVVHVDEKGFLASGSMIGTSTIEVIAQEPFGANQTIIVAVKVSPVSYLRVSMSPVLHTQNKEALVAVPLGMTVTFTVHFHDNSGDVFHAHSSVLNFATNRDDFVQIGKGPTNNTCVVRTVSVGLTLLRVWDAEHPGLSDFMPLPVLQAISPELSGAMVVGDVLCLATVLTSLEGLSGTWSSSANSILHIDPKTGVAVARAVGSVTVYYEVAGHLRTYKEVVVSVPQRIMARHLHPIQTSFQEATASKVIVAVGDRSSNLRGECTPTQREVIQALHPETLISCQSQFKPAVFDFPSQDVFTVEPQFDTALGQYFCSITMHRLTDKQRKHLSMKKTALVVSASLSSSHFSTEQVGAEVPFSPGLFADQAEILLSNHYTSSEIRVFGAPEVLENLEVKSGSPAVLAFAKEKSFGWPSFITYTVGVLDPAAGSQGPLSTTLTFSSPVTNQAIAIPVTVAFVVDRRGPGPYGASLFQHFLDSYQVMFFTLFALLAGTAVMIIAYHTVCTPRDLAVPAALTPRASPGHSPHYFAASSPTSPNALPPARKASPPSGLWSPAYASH
# Sequence of UniProt O75251 (O75251 whole entry, looked up): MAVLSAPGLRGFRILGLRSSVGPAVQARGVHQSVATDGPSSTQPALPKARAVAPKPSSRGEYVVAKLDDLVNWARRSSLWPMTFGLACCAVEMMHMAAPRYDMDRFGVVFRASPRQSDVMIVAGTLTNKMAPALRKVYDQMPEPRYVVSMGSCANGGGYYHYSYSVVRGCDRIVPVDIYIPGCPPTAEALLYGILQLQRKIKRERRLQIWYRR
# Sequence of UniProt P56556 (P56556 whole entry, looked up): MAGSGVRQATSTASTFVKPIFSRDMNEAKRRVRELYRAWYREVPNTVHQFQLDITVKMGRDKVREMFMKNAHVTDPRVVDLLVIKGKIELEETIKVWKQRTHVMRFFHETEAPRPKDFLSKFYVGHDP
# Sequence of UniProt Q96DE0 (Q96DE0 whole entry, looked up): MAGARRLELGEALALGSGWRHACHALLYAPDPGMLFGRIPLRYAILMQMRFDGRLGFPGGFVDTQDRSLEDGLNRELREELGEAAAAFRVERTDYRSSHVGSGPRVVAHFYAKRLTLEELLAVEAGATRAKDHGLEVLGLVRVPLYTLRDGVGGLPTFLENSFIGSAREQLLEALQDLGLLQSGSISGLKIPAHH
# Sequence of UniProt Q8WV92 (Q8WV92 whole entry, looked up): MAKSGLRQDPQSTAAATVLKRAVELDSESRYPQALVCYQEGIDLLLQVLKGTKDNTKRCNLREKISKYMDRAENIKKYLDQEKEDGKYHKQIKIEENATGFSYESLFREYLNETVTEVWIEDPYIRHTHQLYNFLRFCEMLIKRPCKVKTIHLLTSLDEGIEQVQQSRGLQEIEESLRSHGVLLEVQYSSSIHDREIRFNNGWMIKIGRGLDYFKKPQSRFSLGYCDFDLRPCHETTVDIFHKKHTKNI
row,Target,log2 fold change
1,NDUFB8 (UniProt O95169),-0.04
2,MRPS12 (UniProt O15235),-0.03
3,MKNK1 (UniProt Q9BUB5),0.008
4,NELFA (UniProt Q9H3P2),0.092
5,MRPS2 (UniProt Q9Y399),-0.19
6,MRPS16 (UniProt Q9Y3D3),0.02
7,NOP56 (UniProt O00567),0.007
8,MITD1 (UniProt Q8WV92),0.018
9,NDUFS7 (UniProt O75251),0.039
10,NARS2 (UniProt Q96I59),-0.046
11,NDUFA6 (UniProt P56556),0.044
12,NDUFA9 (UniProt Q16795),-0.04
13,NMNAT1 (UniProt Q9HAN9),-0.115
14,NQO1 (UniProt P15559),-0.094
15,OTULIN (UniProt Q96BN8),0.086
16,NDUFB7 (UniProt P17568),-0.051
17,MUL1 (UniProt Q969V5),0.069
18,MSTO1 (UniProt Q9BUK6),0.007
19,NSUN2 (UniProt Q08J23),-0.022
20,MKRN2 (UniProt Q9H000),-0.009

row,Target,log2 fold change
1,NFE2 (UniProt Q16621),-0.056
2,MRPS9 (UniProt P82933),0.076
3,NCAPH (UniProt Q15003),0.016
4,NGLY1 (UniProt Q96IV0),-0.064
5,NUDT16 (UniProt Q96DE0),-0.168
6,NIBAN1 (UniProt Q9BZQ8),-0.052
7,NUP210 (UniProt Q8TEM1),-0.045
8,NMT1 (UniProt P30419),-0.056
9,MRPS35 (UniProt P82673),-0.04
10,OPA1 isoform 2 (UniProt O60313),0.002
11,"NA, A0A096LPI6",-0.034
12,NOL7 (UniProt Q9UMY1),-0.119
13,MRPS15 (UniProt P82914),-0.024
14,MXRA7 (UniProt P84157),-0.017
15,MPP1 (UniProt Q00013),0.032
16,MTMR14 (UniProt Q8NCE2),-0.04
17,MRPS25 (UniProt P82663),-0.038
18,MMS19 isoform 8 (UniProt Q96T76),-0.019
19,NUDT21 (UniProt O43809),-0.077

# Compound: COc1cc2nc(-c3cc(F)ccc3O)nc(N[C@@H]3CNC[C@H]3C(C)(C)O)c2cc1OC
# Assay: as above
# Method in brief: as §1
row,Target,log2 fold change
1,NDUFB8 (UniProt O95169),-0.141
2,MRPS12 (UniProt O15235),-0.088
3,MKNK1 (UniProt Q9BUB5),-0.021
4,NELFA (UniProt Q9H3P2),0.105
5,MRPS2 (UniProt Q9Y399),0.005
6,MRPS16 (UniProt Q9Y3D3),-0.054
7,NOP56 (UniProt O00567),0.045
8,MITD1 (UniProt Q8WV92),-0.013
9,NDUFS7 (UniProt O75251),-0.106
10,NARS2 (UniProt Q96I59),0.007
11,NDUFA6 (UniProt P56556),0.048
12,NDUFA9 (UniProt Q16795),-0.008
13,NMNAT1 (UniProt Q9HAN9),0.132
14,NQO1 (UniProt P15559),0.011
15,OTULIN (UniProt Q96BN8),0.014
16,NDUFB7 (UniProt P17568),-0.077
17,MUL1 (UniProt Q969V5),-0.05
18,MSTO1 (UniProt Q9BUK6),0.024
19,NSUN2 (UniProt Q08J23),-0.235
20,MKRN2 (UniProt Q9H000),0.101

row,Target,log2 fold change
1,NFE2 (UniProt Q16621),-0.032
2,MRPS9 (UniProt P82933),-0.021
3,NCAPH (UniProt Q15003),0.092
4,NGLY1 (UniProt Q96IV0),0.047
5,NUDT16 (UniProt Q96DE0),0.025
6,NIBAN1 (UniProt Q9BZQ8),-0.043
7,NUP210 (UniProt Q8TEM1),-0.319 (active)
8,NMT1 (UniProt P30419),-0.009
9,MRPS35 (UniProt P82673),0.026
10,OPA1 isoform 2 (UniProt O60313),-0.249 (active)
11,"NA, A0A096LPI6",-0.123
12,NOL7 (UniProt Q9UMY1),-0.086
13,MRPS15 (UniProt P82914),0.016
14,MXRA7 (UniProt P84157),-0.007
15,MPP1 (UniProt Q00013),0.016
16,MTMR14 (UniProt Q8NCE2),0.069
17,MRPS25 (UniProt P82663),-0.055
18,MMS19 isoform 8 (UniProt Q96T76),0.06
19,NUDT21 (UniProt O43809),0.102
